Experimental data reported in PubChem BioAssay (NCATS).
A number with no mark means an inactive call. A call without a number means that no potency is given here. Calls of active or inactive are those of the source. Calls come from the whole dose curve; as a rule, active = well fitted inhibition curve with a large enough effect; inconclusive = small, poorly fitted or top-dose-only effect; inactive = flat fitted curve, though single readings scatter.

system: Nanoluciferase (engineered Oplophorus gracilirostris luciferase); test: Primary Nanoluciferase (NLuc) qHTS assay for identification of artifact compounds. (AID 1845222); details: NLuc-conditioned medium, Nano-Glo luminescence, 5 min; series mostly up to 54.1 µM
Method in brief: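 Luminescence read-out of secreted NLuc in S16 cell conditioned medium (1:55); compounds tested with 15 min RT preincubation, then Nano-Glo substrate 1:100, 5 min. % inhibition vs no-enzyme and DMSO controls, 4-parameter Hill fit.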

SMILES | Potency | activity, negative = inhibition
O=[N+]([O-])c1cccc2[nH]c(CNc3nc(N4CCOCC4)nc4c3ncn4-c3ccsc3)nc12 | inactive | –
Cc1c(F)cc(C(=O)NC2CC2)cc1-c1c(F)cn2c(C(C)(C)C)nnc2c1F | inactive | –
C(#Cc1nc2ncccc2nc1OCCN1CCCC1)c1ccccc1 | inactive | –
OC[C@@]1(O)CO[C@@H](OC[C@H]2O[C@@H](Oc3c[nH]c4ccccc34)[C@H](O)[C@@H](O)[C@@H]2O)[C@@H]1O | inactive | –
CCn1cc(NC(=S)Nc2cc(Cl)ccc2OC)c(C(N)=O)n1 | inactive | –
COc1cc(-c2ncn(/C=C\C(=O)OC(C)C)n2)cc(C(F)(F)F)c1 | inactive | –
COCCOc1cnc2ccn([C@H](C)c3nnc4c(F)cc(-c5cnn(C)c5)cn34)c(=O)c2c1 | inactive | –
CC1=CC(=O)C(=C(C)C)CC2C1CCC2(C)O (centres undefined) | inactive | –
O=C1CCC=CC1(O)C(=O)OCc1ccccc1O[C@@H]1O[C@H](CO)[C@@H](O)[C@H](O)[C@H]1O (some centres undefined) | inactive | –
O=C(O)c1ccc(OC2OC(CO)C(O)C(O)C2O)cc1 (centres undefined) | inactive | –
C[C@@H]1O[C@@H](O[C@H]2[C@H](O)[C@@H](O[C@@H]3O[C@H](CO)[C@@H](O)[C@H](O[C@@H]4O[C@H](CO)[C@@H](O)[C@H](O)[C@H]4O)[C@H]3O)[C@H](O[C@H]3CC[C@@]4(C)C(=CC[C@@H]5C4CC[C@@]4(C)C5C[C@@H]5OC6(CC[C@@](C)(CO[C@@H]7O[C@H](CO)[C@@H](O)[C@H](O)[C@H]7O)O6)[C@@H](C)[C@@H]54)C3)O[C@@H]2CO)[C@H](O)[C@H](O)[C@H]1OC1OC(CO)C(O)C(O)C1O (some centres undefined) | – | 1.98% [at 11.6 µM]
C/C=C/c1ccc2c(c1)[C@@H](C)[C@H](c1ccc(O)cc1)O2 | inactive | –
CC1=C(COC2OC(CO)C(O)C(O)C2O)C(C(CO)C(=O)O)CC1 (centres undefined) | inactive | –
Cc1ccc(S(=O)(=O)Nc2ccccc2N2CCCCC2)s1 | inactive | –
O=C(CN1C(=O)C2(CCCC2)NCC1c1cc(F)cc(F)c1)Nc1ccc2c(c1)CC1(C2)C(=O)Nc2ncccc21 (centres undefined) | inactive | –
COc1cc(C)c(C(=O)Oc2cc(C)c(C(=O)Oc3cc(C)c(C(=O)NC(C)C(=O)O)c(O)c3)c(O[C@@H]3O[C@H](CO)[C@@H](O)[C@H](O)[C@H]3OC(C)=O)c2)c(OC)c1 (some centres undefined) | inactive | –
CC1=CC(=O)CC(C)(C)C1CCC(C)O[C@@H]1O[C@H](CO[C@@H]2OC[C@@H](O)[C@H](O)[C@H]2O)[C@@H](O)[C@H](O)[C@H]1O (some centres undefined) | inactive | –
C=CC1(C)C=C2C(=O)OC(=O)C3=C(CCCC3(C)C)C2(O)CC1 (centres undefined) | inactive | –
CN1CCN(c2ccc(C(=O)Nc3n[nH]c4ccc(Cc5cc(F)cc(F)c5)cc34)c(NC3CCOCC3)c2)CC1 | inactive | –
COC1C(=O)CCC2(CO2)C1(O)C1(C)OC1CC=C(C)C (centres undefined) | inactive | –
CC[C@@H](N)CNc1ccnc(-c2cc(-c3cnn(C)c3)ccc2O)n1 | inactive | –
CC1CCCCN1S(=O)(=O)c1ccc(N2CCCC2=O)cc1 (centres undefined) | inactive | –
Cc1cc(C(N)=O)ccc1-n1c(CCC(=O)O)ccc1-c1ccc(-n2ccnc2)cc1 | inactive | –
CC(C)(C)NCCCNC(=O)c1cccc(Br)c1 | inactive | –
C[C@@H]1C[C@H]2O[C@@H]2/C=C\C=C\C(=O)Cc2c(Cl)c(O)cc(O)c2C(=O)O1 | – | -2.67% [at 11.6 µM]
Cc1cccc(/C=N/Nc2cc(N3CCOCC3)n3nc(-c4ccncc4)cc3n2)c1 | inactive | –
CCCN1CCN(c2ccc(C(=O)NC3(C(=O)NCC#N)CCCCC3)cc2)CC1 | inactive | –
CC1C(=O)CC2C3CCC(C(=O)O)C12CC3(C)CO (centres undefined) | inactive | –
CC1CC[C@]2(C(=O)O)CC[C@]3(C(=O)O)C(=CCC4[C@@]5(C)CC[C@H](OC6OC(C)C(O)C(OC7OC(CO)C(O)C(O)C7O)C6O)C(C)(C)C5CC[C@]43C)C2C1C (some centres undefined) | inactive | –
